Measured values from PubChem BioAssay (EPA / NIEHS).
Calls of active or inactive are those of the source. How the source made its calls: active means hit-call score of the fitted dose curve at least 0.9, where 1 is the maximum; inactive means score below 0.9.

Experiments:
Details in all cases: mRNA level, 48 h; actives raise or lower the signal
[1] = read-out: Lipase C (LIPC), LIPC (gene 3990); experiment: LTEA_HepaRG_LIPC: Life Technologies and Expression Analysis (LTEA) Assay for Lipase C (LIPC) using HepaRG (AID 2283514)
How it was run: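 Differentiated human HepaRG cells in serum-free induction medium were exposed in duplicate for 48 h to eight concentrations (top 100 uM, half-log steps, 0.5% DMSO). LIPC mRNA was quantified by TaqMan qRT-PCR, normalized to ACTB, GAPDH and POLR2A, with bidirectional fitting versus DMSO.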

[2] = read-out: Lipoprotein lipase (LPL), LPL (gene 4023); experiment: LTEA_HepaRG_LPL: Life Technologies and Expression Analysis (LTEA) Assay for Lipoprotein lipase (LPL) using HepaRG (AID 2283515)
How it was run: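 Differentiated human HepaRG cells in serum-free induction medium were exposed in duplicate for 48 h to eight half-log concentrations (top 100 uM) in 0.5% DMSO. LPL mRNA was quantified by TaqMan qRT-PCR, normalized to ACTB, GAPDH and POLR2A.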

[3] = read-out: MicroRNA 122 (MIR122), gene 406906; experiment: LTEA_HepaRG_MIR122: Life Technologies and Expression Analysis (LTEA) Assay for MicroRNA 122 (MIR122) using HepaRG (AID 2283516); further: the transcript read is the microRNA miR-122
How it was run: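 Differentiated human HepaRG cells in serum-free induction medium exposed 48 h to 8 half-log concentrations from 100 uM in 0.5% DMSO, duplicate. MIR122 quantified by Fluidigm TaqMan qRT-PCR, normalised to ACTB, GAPDH, POLR2A; fold change fitted bidirectionally versus DMSO.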

[4] = read-out: matrix metalloproteinase-10 (MMP10), MMP10 (gene 4319); experiment: LTEA_HepaRG_MMP10: Life Technologies and Expression Analysis (LTEA) Assay for matrix metalloproteinase-10 (MMP10) using HepaRG (AID 2283517)
How it was run: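 HepaRG, collagen I, ~100,000 cells/well; serum-free induction medium; 48 h exposure, duplicate, 8-pt half-log to 100 uM, 0.5% DMSO. Readout: TaqMan qRT-PCR, normalized to ACTB/GAPDH/POLR2A; bidirectional fit vs DMSO.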

MYC, MYC (gene 4609) = experiment: LTEA_HepaRG_MYC: Life Technologies and Expression Analysis (LTEA) Assay for MYC using HepaRG (AID 2283518)
How it was run: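 qRT-PCR read-out of MYC transcript (Fluidigm TaqMan, housekeeping-normalized) after 48 h chemical exposure of HepaRG cells; eight concentrations, top 100 uM, half-log steps. Bidirectional curve fitting against 0.5% DMSO vehicle baseline.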

[5] = read-out: matrix metalloproteinase-3 (MMP3), MMP3 (gene 4314); experiment: LTEA_HepaRG_MMP3: Life Technologies and Expression Analysis (LTEA) Assay for matrix metalloproteinase-3 (MMP3) using HepaRG (AID 2283519)
How it was run: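 Differentiated human HepaRG cells, plated 48 h on collagen I, were exposed in duplicate for 48 h in serum-free induction medium to eight half-log concentrations up to 100 uM in 0.5% DMSO. MMP3 mRNA was quantified by TaqMan qRT-PCR, normalised to ACTB, GAPDH and POLR2A.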

[6] = read-out: Paternally Expressed 10 (PEG10), PEG10 (gene 23089); experiment: LTEA_HepaRG_PEG10: Life Technologies and Expression Analysis (LTEA) Assay for Paternally Expressed 10 (PEG10) using HepaRG (AID 2283520)
How it was run: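 Differentiated HepaRG cells exposed 48 h in serum-free induction medium to eight half-log concentrations topping at 100 uM, 0.5% DMSO, in duplicate. PEG10 mRNA quantified by TaqMan qRT-PCR, normalized to ACTB, GAPDH and POLR2A; bidirectional fit versus DMSO.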

[7] = read-out: Nuclear factor NF-kappa-B p105 subunit (Homo sapiens) (UniProt P19838); experiment: LTEA_HepaRG_NFKB1: Life Technologies and Expression Analysis (LTEA) Assay for Nuclear Factor Kappa B Subunit 1 (NFKB1) using HepaRG (AID 2283521);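 further: TaqMan qRT-PCR transcript normalised to ACTB GAPDH and POLR2A housekeeping genes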
How it was run: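 Human HepaRG cells receive eight half-log concentrations, highest 100 uM, for 48 h. NFKB1 expression is then quantified by qRT-PCR and analysed for up- or down-regulation relative to 0.5% DMSO vehicle.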

[8] = read-out: Protein phosphatase 2A (PPP2R4), PTPA (gene 5524); experiment: LTEA_HepaRG_PPP2R4: Life Technologies and Expression Analysis (LTEA) Assay for Protein phosphatase 2A (PPP2R4) using HepaRG (AID 2283522)
How it was run: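 Differentiated human HepaRG cells in serum-free induction medium were exposed 48 h to 8 concentrations (top 100 µM, half-log steps, duplicate) in 0.5% DMSO. PPP2R4 mRNA was measured by TaqMan qRT-PCR, normalised to ACTB, GAPDH and POLR2A, and fitted bidirectionally versus DMSO.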

[9] = read-out: Phosphatase and tensin (PTEN), PTEN (gene 5728); experiment: LTEA_HepaRG_PTEN: Life Technologies and Expression Analysis (LTEA) Assay for Phosphatase and tensin (PTEN) using HepaRG (AID 2283523)
How it was run: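 Differentiated human HepaRG cells, plated 48 h then switched to serum-free induction medium, were exposed in duplicate for 48 h to eight half-log concentrations up to 100 uM in 0.5% DMSO. PTEN mRNA measured by TaqMan qRT-PCR, normalized to ACTB/GAPDH/POLR2A, bidirectional fit versus DMSO.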

[10] = read-out: solute carrier (SLC22A1), SLC22A1 (gene 6580); experiment: LTEA_HepaRG_SLC22A1: Life Technologies and Expression Analysis (LTEA) Assay for solute carrier (SLC22A1) using HepaRG (AID 2283524)
How it was run: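 Human HepaRG cells were plated 48 h, switched to serum-free induction medium, then exposed in duplicate for 48 h to 8-point half-log series from 100 uM in 0.5% DMSO. SLC22A1 mRNA measured by qRT-PCR, normalized to ACTB/GAPDH/POLR2A, fitted bidirectionally versus DMSO.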

[11] = read-out: Pyruvate Dehydrogenase Kinase 4 (PDK4), PDK4 (gene 5166); experiment: LTEA_HepaRG_PDK4: Life Technologies and Expression Analysis (LTEA) Assay for Pyruvate Dehydrogenase Kinase 4 (PDK4) using HepaRG (AID 2283525)
How it was run: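 Differentiated human HepaRG cells, pre-cultured 48 h, were exposed in duplicate for 48 h in serum-free induction medium to eight half-log concentrations up to 100 uM in 0.5% DMSO. PDK4 mRNA was quantified by qRT-PCR, normalized to ACTB, GAPDH and POLR2A, bidirectional fitting versus DMSO.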

[12] = read-out: NAD(P)H dehydrogenase [quinone] 1 (NQO1), NQO1 (gene 1728); experiment: LTEA_HepaRG_NQO1: Life Technologies and Expression Analysis (LTEA) Assay for NAD(P)H dehydrogenase [quinone] 1 (NQO1) using HepaRG (AID 2283526)
How it was run: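 Differentiated human HepaRG cells in serum-free induction medium, dosed in duplicate for 48 h at 8 half-log concentrations up to 100 uM in 0.5% DMSO. NQO1 mRNA by qRT-PCR normalized to ACTB, GAPDH, POLR2A; bidirectional fit versus DMSO baseline.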

[13] = read-out: Nuclear factor erythroid 2-related factor 2 (Homo sapiens) (UniProt Q16236); experiment: LTEA_HepaRG_NFE2L2: Life Technologies and Expression Analysis (LTEA) Assay for Nuclear factor erythroid 2-related factor 2 (NFE2L2) Transcription Factor using HepaRG (AID 2283527);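 further: TaqMan qRT-PCR transcript level normalised to ACTB GAPDH and POLR2A housekeeping genes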
How it was run: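 Differentiated human HepaRG cells in serum-free induction medium were exposed for 48 h to eight concentrations (top 100 uM, half-log dilutions, 0.5% DMSO), in duplicate. NFE2L2 mRNA was quantified by TaqMan qRT-PCR, normalized to ACTB, GAPDH and POLR2A, with bidirectional fitting versus DMSO.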

[14] = read-out: succinate dehydrogenase complex iron sulfur subunit B (SDHB), SDHB (gene 6390); experiment: LTEA_HepaRG_SDHB: Life Technologies and Expression Analysis (LTEA) Assay for succinate dehydrogenase complex iron sulfur subunit B (SDHB) using HepaRG (AID 2283528)
How it was run: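 A human HepaRG culture in serum-free induction medium received test chemicals for 48 h over an eight-point range capped at 100 uM. SDHB expression change was quantified by qRT-PCR.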

[15] = read-out: Signal transducer and activator of transcription 3 (Homo sapiens) (UniProt P40763); experiment: LTEA_HepaRG_STAT3: Life Technologies and Expression Analysis (LTEA) Assay for Signal transducer and activator of transcription (STAT3) using HepaRG (AID 2283529)
How it was run: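 Differentiated human HepaRG cells in serum-free induction medium were exposed in duplicate for 48 h to eight half-log concentrations up to 100 uM in 0.5% DMSO. STAT3 mRNA was quantified by TaqMan qRT-PCR, normalized to ACTB, GAPDH and POLR2A, and fitted bidirectionally against DMSO.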

[16] = read-out: solute carrier (SLCO1B1), SLCO1B1 (gene 10599); experiment: LTEA_HepaRG_SLCO1B1: Life Technologies and Expression Analysis (LTEA) Assay for solute carrier (SLCO1B1) using HepaRG (AID 2283530)
How it was run: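 SLCO1B1 transcript read by qRT-PCR (Fluidigm arrays), normalized to three housekeeping genes, after 48 h chemical exposure of HepaRG cells; bidirectional concentration-response fitting versus 0.5% DMSO baseline. Eight-point half-log series, maximum 100 uM.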

[17] = read-out: sulfotransferase 2A1 (SULT2A1), SULT2A1 (gene 6822); experiment: LTEA_HepaRG_SULT2A1: Life Technologies and Expression Analysis (LTEA) Assay for sulfotransferase 2A1 (SULT2A1) using HepaRG (AID 2283531)
How it was run: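 HepaRG, 48 h chemical exposure, 8-pt half-log curve from 100 uM in 0.5% DMSO, duplicates. Readout: TaqMan qRT-PCR of SULT2A1 mRNA, housekeeping-normalized. Bidirectional fit vs DMSO baseline.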

Measured: outcome

Sequence of Nuclear factor NF-kappa-B p105 subunit (Homo sapiens) (P19838 whole entry, looked up): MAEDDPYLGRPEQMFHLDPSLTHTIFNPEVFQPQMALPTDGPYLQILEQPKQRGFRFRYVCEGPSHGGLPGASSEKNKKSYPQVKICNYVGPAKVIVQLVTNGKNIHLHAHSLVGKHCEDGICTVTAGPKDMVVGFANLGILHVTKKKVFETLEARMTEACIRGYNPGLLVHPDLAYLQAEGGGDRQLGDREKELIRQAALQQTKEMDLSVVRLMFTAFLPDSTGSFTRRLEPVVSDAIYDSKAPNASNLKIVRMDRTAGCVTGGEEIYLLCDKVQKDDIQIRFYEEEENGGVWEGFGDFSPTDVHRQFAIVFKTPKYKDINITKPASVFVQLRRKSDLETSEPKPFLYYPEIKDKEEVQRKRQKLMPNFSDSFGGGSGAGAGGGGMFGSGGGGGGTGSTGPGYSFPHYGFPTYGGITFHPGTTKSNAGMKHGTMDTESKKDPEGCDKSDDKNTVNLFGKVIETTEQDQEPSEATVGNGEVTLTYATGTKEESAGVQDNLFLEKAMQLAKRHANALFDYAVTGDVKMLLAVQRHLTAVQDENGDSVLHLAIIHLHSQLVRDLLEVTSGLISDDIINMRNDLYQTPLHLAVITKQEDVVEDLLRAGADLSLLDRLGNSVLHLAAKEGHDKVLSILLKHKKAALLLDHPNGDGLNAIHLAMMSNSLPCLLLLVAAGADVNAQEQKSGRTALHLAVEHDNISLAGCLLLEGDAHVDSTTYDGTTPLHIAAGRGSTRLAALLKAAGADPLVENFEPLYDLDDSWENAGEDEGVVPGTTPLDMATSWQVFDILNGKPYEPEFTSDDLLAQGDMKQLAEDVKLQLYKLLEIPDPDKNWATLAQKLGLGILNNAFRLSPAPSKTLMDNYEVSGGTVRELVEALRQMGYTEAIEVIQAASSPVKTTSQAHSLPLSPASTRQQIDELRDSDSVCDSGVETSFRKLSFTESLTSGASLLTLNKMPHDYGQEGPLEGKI
Sequence of Signal transducer and activator of transcription 3 (Homo sapiens) (P40763 whole entry, looked up): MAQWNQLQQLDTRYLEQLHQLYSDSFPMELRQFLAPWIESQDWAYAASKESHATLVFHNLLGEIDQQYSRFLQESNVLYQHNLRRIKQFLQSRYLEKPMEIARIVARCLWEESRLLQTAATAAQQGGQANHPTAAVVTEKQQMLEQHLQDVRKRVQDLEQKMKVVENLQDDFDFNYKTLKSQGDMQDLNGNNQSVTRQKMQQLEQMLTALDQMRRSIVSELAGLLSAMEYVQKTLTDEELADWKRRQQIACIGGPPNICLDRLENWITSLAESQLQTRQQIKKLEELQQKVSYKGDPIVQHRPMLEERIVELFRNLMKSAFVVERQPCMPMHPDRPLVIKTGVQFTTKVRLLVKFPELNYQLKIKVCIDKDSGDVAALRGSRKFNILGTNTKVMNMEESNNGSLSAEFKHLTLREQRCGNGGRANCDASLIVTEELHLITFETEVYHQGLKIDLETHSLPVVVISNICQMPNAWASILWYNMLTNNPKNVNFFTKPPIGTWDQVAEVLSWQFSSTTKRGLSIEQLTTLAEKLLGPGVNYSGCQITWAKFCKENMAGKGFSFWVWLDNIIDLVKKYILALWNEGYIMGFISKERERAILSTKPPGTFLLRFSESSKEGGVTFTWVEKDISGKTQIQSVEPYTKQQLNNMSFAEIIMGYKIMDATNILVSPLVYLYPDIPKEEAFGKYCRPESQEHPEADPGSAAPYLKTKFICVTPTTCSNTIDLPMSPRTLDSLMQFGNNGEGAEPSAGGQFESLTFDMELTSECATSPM
Sequence of Nuclear factor erythroid 2-related factor 2 (Homo sapiens) (Q16236 whole entry, looked up): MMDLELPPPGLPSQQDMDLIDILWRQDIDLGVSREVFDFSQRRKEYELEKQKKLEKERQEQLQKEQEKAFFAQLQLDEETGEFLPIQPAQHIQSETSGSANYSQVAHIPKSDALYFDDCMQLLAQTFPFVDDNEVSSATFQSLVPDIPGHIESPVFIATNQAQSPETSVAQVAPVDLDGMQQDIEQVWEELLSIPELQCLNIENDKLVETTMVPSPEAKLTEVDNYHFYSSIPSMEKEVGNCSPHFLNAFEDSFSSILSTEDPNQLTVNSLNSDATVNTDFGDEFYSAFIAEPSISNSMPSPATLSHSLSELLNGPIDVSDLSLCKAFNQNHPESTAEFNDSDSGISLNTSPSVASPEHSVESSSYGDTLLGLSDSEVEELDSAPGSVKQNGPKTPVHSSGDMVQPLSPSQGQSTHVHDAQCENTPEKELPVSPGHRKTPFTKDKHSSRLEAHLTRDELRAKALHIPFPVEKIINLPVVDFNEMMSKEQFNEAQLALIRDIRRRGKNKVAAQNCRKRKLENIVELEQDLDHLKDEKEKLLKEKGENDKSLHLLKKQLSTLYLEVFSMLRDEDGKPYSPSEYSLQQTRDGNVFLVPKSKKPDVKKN

c1cc[n+]2c(c1)-c1cccc[n+]1CC2
inactive: all assays above
